Data: PubChem BioAssay (NCATS)
Records with an inconclusive call do not appear. Where a call stands in place of a potency, no number is given. Active and inactive are the calls of the source. The call rests on the fitted dose curve; in most records, active means well fitted curve in the direction sought with a large enough effect; inconclusive means small, poorly fitted or top-dose-only effect, or another doubt; inactive means no such curve, though single readings can be large; an effect the other way counts as inactive or inconclusive.

Experiments:
[1] = qHTS assay for measurement of the activity of small molecule inhibitors on Zika virus induced Caspase-3 activity in human astrocytoma cells (AID 1224859); further: potency means the concentration at half of the fitted maximal effect
Outline: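 Percent inhibition of virus-induced caspase-3/7 signal is calculated against uninfected and ZIKV-infected control cells. Cells are SNB-19, infected at 2 FFU/cell for 6 h after 1 h compound exposure.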

[2] = qHTS Screen of the MIPE 4.0 Collection Against Ewings Sarcoma (RDES) (AID 1259252); further: nearly all actives have a fitted effect of over 35% in size; further: potency means the concentration at half of the fitted maximal effect
Outline: (§1)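 Compound titrations go onto adherent log-phase cells 4 h after seeding, incubate 48 h at 37C, then CellTiter-Glo luminescence reports viability relative to DMSO and cell-free controls.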

[3] = qHTS Screen of the MIPE 4.0 Collection Against Ewings Sarcoma (TC71) (AID 1259253); further: nearly all actives have a fitted effect of over 40% in size; further: potency means the concentration at half of the fitted maximal effect
Outline: as §1

[4] = qHTS Screen of the MIPE 4.0 Collection Against Ewings Sarcoma (EW8) (AID 1259255); further: nearly all actives have a fitted effect of over 35% in size; further: potency means the concentration at half of the fitted maximal effect
Outline: as §1

[5] = qHTS Screen of the MIPE 4.0 Collection Against Ewings Sarcoma (TC32) (AID 1259256); further: nearly all actives have a fitted effect of over 45% in size; further: potency means the concentration at half of the fitted maximal effect
Outline: as §1

[6] = qHTS assay to identify small molecule inhibitors of chordoma cells - UCH-1 (AID 1259355); further: nearly all actives have a fitted effect of over 55% in size; further: potency means the concentration at half of the fitted maximal effect; series mostly up to about 46 µM
Outline: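 A 48hr growth-inhibition format: each drug tested at 15 concentrations together with added auranofin, camptothecin, doxorubicin, rubitecan and topotecan, with cell viability quantified as CellTiter-Glo luminescence.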

[7] = qHTS assay to identify small molecule inhibitors of chordoma cells - UCH-2 (AID 1259356); further: series mostly up to about 46 µM
[8] = Identifying Small Molecule Inhibitors of Pancreatic Cancer Stem Cells (SN12C, Adherent) (AID 1259358);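 further: cell survival measured after 48 h of compound exposure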; further: potency means the concentration at half of the fitted maximal effect
Outline: (§2)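 Viability is scored by CellTiter-Glo luminescence 48 h after dosing, expressed as percent activity against vehicle and no-cell references. Spheroid formats rely on cells cultured 14 days in stem cell media beforehand.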

[9] = Identifying Small Molecule Inhibitors of Pancreatic Cancer Stem Cells (A2780, Spheroid) (AID 1259357); details: Potency: A2780 spheroid viability;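 further: spheroids pre-formed over 14 days in stem cell medium on hydrogel; potency means the concentration at half of the fitted maximal effect; compound exposure lasted 48 h before the ATP luminescence read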
Outline: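 Adherent (2D) versus sphere (3D) formats; spheres generated 14 d in SCM beforehand. Compound transferred by pin tool after 4 h, 48 h incubation, CellTiter-Glo endpoint.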

[10] = Identifying Small Molecule Inhibitors of Pancreatic Cancer Stem Cells (Panc1, Spheroid) (AID 1259359);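 further: compound exposure lasted 48 h before reading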; further: potency means the concentration at half of the fitted maximal effect
Outline: as §2

Compound	Potency [1]	Potency [2]	Potency [3]	Potency [4]	Potency [5]	Potency [6]	outcome [7]	Potency [8]	Potency [9]	Potency [10]
COc1cc(Oc2ccnc3cc(OC)c(OC)cc23)ccc1NC(=O)NC(C)c1nccs1 (stereo not drawn)	inactive	–	–	–	–	–	–	–	–	–
O=NN(CCCl)C(=O)NCCCl	inactive	inactive	inactive	inactive	inactive	inactive	inactive	–	–	–
C#Cc1cccc(Nc2ncnc3cc(OCCOC)c(OCCOC)cc23)c1	inactive	4.18 µM (active)	14.8 µM (active)	23.5 µM (active)	20.9 µM (active)	0.141 µM (active)	inactive	–	–	–
Cc1ccc(N(CC2=NCCN2)c2cccc(O)c2)cc1	inactive	inactive	14.8 µM (active)	inactive	16.6 µM (active)	inactive	inactive	–	–	–
CN(C(=O)c1ccc(F)cc1C(F)(F)F)C1CCN(c2nnc(-c3ccnn3C)c3ccccc23)CC1	inactive	20.9 µM (active)	–	–	–	–	–	–	–	–
Cc1ccnc(NS(=O)(=O)c2ccc(NC(=O)Nc3ccc(S(=O)(=O)Nc4nccc(C)n4)cc3)cc2)n1	inactive	–	–	–	–	–	–	–	–	–
CN1CCN(CCCN2c3ccccc3Sc3ccc(C(F)(F)F)cc32)CC1	inactive	10.5 µM (active)	10.5 µM (active)	23.5 µM (active)	14.8 µM (active)	inactive	inactive	–	–	–
O=c1[nH]cnc2[nH]ncc12	inactive	inactive	inactive	inactive	inactive	inactive	inactive	–	–	–
CN(C)C(=O)c1ccc(S(=O)(=O)c2ccc(NC(=O)[C@@](C)(O)C(F)(F)F)c(Cl)c2)cc1	inactive	20.9 µM (active)	18.7 µM (active)	inactive	–	–	–	–	–	–
Cc1[nH]c(=O)c(C#N)cc1-c1ccncc1	inactive	inactive	inactive	inactive	inactive	inactive	inactive	–	–	–
N#CC[C@H](C1CCCC1)n1cc(-c2ncnc3[nH]ccc23)cn1	inactive	18.7 µM (active)	20.9 µM (active)	16.6 µM (active)	–	–	–	–	–	–
Cc1ccc(-n2nc(C(C)(C)C)cc2NC(=O)Nc2ccc(OCCN3CCOCC3)c3ccccc23)cc1	inactive	29.6 µM (active)	20.9 µM (active)	–	20.9 µM (active)	–	–	–	–	–
O=C(O)CCc1ccc(NCc2cccc(Oc3ccccc3)c2)cc1	inactive	inactive	inactive	inactive	inactive	–	–	inactive	–	–
O=C1CCc2cc(OCCCCc3nnnn3C3CCCCC3)ccc2N1	inactive	inactive	inactive	–	inactive	inactive	inactive	–	–	–
CC1(C)SCCN(S(=O)(=O)c2ccc(OCC#CCO)cc2)[C@@H]1C(=O)NO	inactive	inactive	13.2 µM (active)	–	inactive	–	–	inactive	–	–
COc1ccc(-c2oc3cc(OC)ccc3c2C(=O)c2ccc(C#N)cc2)cc1	inactive	inactive	–	inactive	inactive	–	–	–	–	–
CC(C)(C)NCC(O)c1ccc(O)c(CO)c1 (stereo not drawn)	inactive	inactive	inactive	–	inactive	inactive	inactive	–	–	–
CCN(CC)CCCC(C)Nc1nc(C)cc(Nc2ccc3nc(C)cc(N)c3c2)n1 (stereo not drawn)	inactive	inactive	inactive	–	–	–	–	inactive	–	–
O=C(Nc1cccnc1)N1CCC(Cc2cccc(Oc3ccc(C(F)(F)F)cn3)c2)CC1	inactive	18.7 µM (active)	16.6 µM (active)	–	–	–	–	–	18.7 µM (active)	–
CS(=O)(=O)c1cccc(CNc2nc(Nc3ccc4c(c3)CCC(=O)N4)ncc2C(F)(F)F)c1	inactive	20.9 µM (active)	16.6 µM (active)	–	11.8 µM (active)	–	–	inactive	–	–
CCn1cc(C(=O)O)c(=O)c2cc(F)c(N3CCNC(C)C3)c(F)c21 (stereo not drawn)	inactive	inactive	inactive	–	inactive	inactive	inactive	–	–	–
CNC(=O)c1ccc(N2C(=S)N(c3ccc(C#N)c(C(F)(F)F)c3)C(=O)C2(C)C)cc1F	inactive	inactive	inactive	inactive	inactive	–	–	inactive	0.166 µM (active)	–
O=C(Nc1nc2ccccc2n1CCN1CCOCC1)c1cccc([N+](=O)[O-])c1	inactive	20.9 µM (active)	23.5 µM (active)	–	18.7 µM (active)	–	–	inactive	–	–
COc1ccc(-c2ccc3c(N4CCOCC4)nc(N4C[C@@H](C)O[C@@H](C)C4)nc3n2)cc1CO	inactive	0.526 µM (active)	0.833 µM (active)	–	0.59 µM (active)	–	–	0.235 µM (active)	–	1.05 µM (active)
CCOc1cc(N2CCC(O)CC2)ccc1Nc1ncc2c(n1)N(C)c1ccccc1C(=O)N2C	inactive	20.9 µM (active)	16.6 µM (active)	–	16.6 µM (active)	–	–	–	–	–
Cc1cnc(NC(=O)C2=C(O)c3ccccc3S(=O)(=O)N2C)s1	inactive	inactive	inactive	–	inactive	inactive	inactive	–	–	–
CCn1c(-c2nonc2N)nc2c(C#CC(C)(C)O)ncc(OC[C@H]3CCCNC3)c21	inactive	23.5 µM (active)	18.7 µM (active)	–	18.7 µM (active)	–	–	inactive	–	inactive
Clc1cccc(Cl)c1NC1=NCCN1	inactive	inactive	inactive	–	inactive	inactive	inactive	–	–	–
COc1ccc(CC2=NN3C([C@@H](CCc4ccccc4)[C@@H](C)O)=NC(C)C3C(=O)N2)cc1OC (stereo partly drawn)	10.5 µM (active)	inactive	inactive	–	inactive	–	–	–	–	–
